Bioassay records from PubChem BioAssay.
The list is not random: actives were taken first. Their share in the collection is about 13%.
HCMV inh: human cytomegalovirus inhibition; HFF cells, HCMV-luciferase reporter, 72 h; hits give low values; activity change, negative = inhibition, % at 57.5 µM; actives 4.5% (n = 410,000); in the data active = activity change below about -60%; inconclusive = no clear call, values can overlap the other calls; inactive = above about -39%
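HFF cells seeded 16 h at 37C, treated with compounds, infected with luciferase-reporter HCMV at MOI 1 PFU/cell; luciferase read at 72 h post infection, normalized to buffer-only and Salinomycin controls.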
Pf growth 96h: inhibits malaria parasite growth, 96 h; P. falciparum luciferase reporter growth, 96 h; AID 504834; actives 6.9% (n = 320,000); Potency, µM (top dose mostly 28.7 µM), for inactives: at the top dose activity change, negative = inhibition, most hits filed as inhibitors; also: potency is read from the fitted curve at half-maximal effect
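96 h incubation, 37 C, 5% CO2, of luciferase-reporter P. falciparum-infected RBCs (2% hematocrit, 0.05% parasitemia final) with test compounds; endpoint luminescence.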
Pf growth 48h: P. falciparum growth inhibition at 48 hours (one generation). AID 504832. Potency, µM (highest dose often 28.7 µM), inactives show top-dose activity change, negative = inhibition, most hits filed as inhibitors. actives 5.9% (n = 310,000). P. falciparum luciferase growth in erythrocytes, 48 h; also: potency is read from the fitted curve at half-maximal effect
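Luciferase-expressing P. falciparum in infected erythrocytes (2% hematocrit, 0.1% parasitemia final) in RPMI 1640/0.5% Albumax were exposed to compound for 48 hours at 37 C, 5% CO2; growth read as luminescence.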
HCV inhibitor: inhibitors of hepatitis C virus infection; Huh7.5.1 HCVcc-Cre infection, luciferase reporter, 44 h; Potency, µM (series often up to 41.8 µM), inactives show top-dose activity change, negative = inhibition, actives largely listed as inhibitors; actives 3.4% (n = 340,000); AID 651820; also: potency is read from the fitted curve at half-maximal effect
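Cells seeded at 1,000/well and cultured 4 h, then compounds added followed by HCVcc-Cre virus (~0.5 moi). After 44 h further culture, luciferase substrate was added, plates held 15 min at room temperature, and luminescence read for 15 sec.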
Starred values were filed as active, the others as inactive; ? = inconclusive; · = no result shown; ! = not active in a repeat; [ ] = another dose, or the depositor's remark. Unless noted, calls follow the shape of the dose curve; as a rule, active = well fitted inhibition curve with a large enough effect; inconclusive = small, poorly fitted or top-dose-only effect, or another doubt; inactive = no such curve, though single readings can be large or run the other way. % is scaled to controls: 0 for no effect and ±100 for the full control effect.

SMILES | HCMV inh | Pf growth 96h | Pf growth 48h | HCV inhibitor
C[C@@H]1CN(C(=O)c2nc3ccc(Cl)cn3c2CNCC[C@@H]2C[C@@H]3C=C[C@H]2C3)C[C@H](C)O1 | ? | ? | 8.28µM* | ?
CCOc1ccccc1C(=O)Nc1ccc2nc3c(c(Nc4ccc(OC)c(OC)c4)c2c1)CCCC3 | -103.0* | · | · | ·
Cc1ccc(-c2nnc(Nc3ccc(OCC(N)=O)cc3)c3ccccc23)cc1S(N)(=O)=O | -11.7 | 57.6% | 13.1µM* | 11.0%
CCCOc1cccc(-c2nn(-c3ccccc3)cc2/C=C(\C#N)C(=O)NCCCn2ccnc2)c1 | -19.3 | 10.4µM* | 2.08µM* | ?
CN(Cc1c[nH]c2ccccc12)C1CCCCC1 | -94.3* | 0.6% | -16.1% | -28.3%
CCc1c(C)sc2c1CCN(C(=O)Nc1ccccc1Cl)C2c1ccc(OC)cc1 (centres undefined) | -26.1 | · | · | ·
CCCc1nc2oc3c(NCCCN(C)C)ncnc3c2c2c1CCCC2 | -98.1* | 13.1µM* | 9.28µM* | -76.9%
CC1=C2C3OC(=O)C(C)C3CCC2(C)C=C(Br)C1=O (centres undefined) | -35.6 | · | · | ·
COCCCNc1nc2c(-c3cccc(Br)c3)nnn2c2ccccc12 | 39.0 | · | · | ·
COc1ccc(S(=O)(=O)N2Cc3ccccc3CC2C(=O)Nc2ccc(O)cc2)cc1OC (centres undefined) | 24.9 | 3.7µM* | ? | -14.6%
COc1ccccc1Cc1c(C2CCCCC2)nc2c(C)cc(Br)cn12 | 10.8 | · | · | ·
Cc1cc(O)c(CN2CC=C(c3ccccc3)CC2)cc1C(C)C | -1.3 | 0.262µM* | 0.294µM* | -3.9%
COC(=O)c1cc2c(c3c4cc(C)ccc4n(S(=O)(=O)c4cccc(C)c4)c13)C(=O)N(Cc1ccccc1OC)C2 | -31.5 | · | · | ·
Cc1ccc(C(=O)NCc2ccc3c(c2)CCN3C(=O)c2ccc(C)cc2)cc1 | -63.8* | · | · | ·
COc1ccc(N2C(=O)N3[C@H](c4ccc(Cl)cc4)[C@@H]4C(=O)N(C5CCCCC5)C(=O)[C@@H]4[C@]3(Cc3ccc(Cl)cc3)C2=O)cc1 | -5.6 | 1.17µM* | -107.0% | 24.3%
CC(=O)N1CCc2cc(S(=O)(=O)NC(C(=O)Nc3nc(C)cs3)C(C)C)ccc21 (centres undefined) | -60.5* | -7.3% | -19.4% | 25.8%
CS(=O)(=O)N1CCC(n2c(C(F)(F)F)nc3cccnc32)CC1 | -4.2 | · | · | ·
Cc1nn(-c2ccc(N3CCCCC3)nn2)c(C)c1CCC(=O)NCc1ccccc1 | -34.9 | · | · | ·
Fc1ccc(NC(=S)Nc2cccc3ccccc23)cc1F | -71.3* | -25.7% | ? | ?
Fc1ccccc1N1CCN(Cc2nc(-c3ccccc3)no2)CC1 | 56.6 | · | -7.0% | -5.7%
CCOc1ccc(-c2cc(C(=O)N3CCN(c4ccc(C)cc4)C(C)C3)c3ccccc3n2)cc1 (centres undefined) | 60.5 | · | · | ·
CC(=O)N1CCc2cc(S(=O)(=O)NC(Cc3ccccc3)C(=O)O)ccc21 (centres undefined) | 27.9 | 16.5µM* | 15.5% | 16.2%
Cc1cccc(CN2CCN(CC(=O)NCCc3ccc(Cl)cc3)C2=O)c1 | -12.3 | · | · | ·
COc1ccc(/C=C/C(=O)N(CC(C)C)C2CCS(=O)(=O)C2)cc1 (centres undefined) | -31.6 | ? | -8.3% | 5.7%
Cc1cccc(C)c1NC(=O)Cn1nnc(S(=O)(=O)c2ccccc2)c1N | -19.2 | · | · | ·
SMILES | HCMV inh | Pf growth 96h | Pf growth 48h | HCV inhibitor
Cc1cccc2cc(CN(Cc3cccs3)S(=O)(=O)c3ccc4c(c3)OCCO4)c(=O)[nH]c12 | -83.9* | ? | -5.3% | ?
Cc1ccc(S(=O)(=O)c2nc(S(=O)(=O)c3ccc(C)cc3)c(NCCCOC(C)C)s2)cc1 | -6.0 | · | · | ·
CCOc1ccc(-c2cc3nc(C4CCN(C(=O)OC(C)(C)C)CC4)c(C(=O)Nc4cccc(Cl)c4C)cn3n2)cc1 | 4.9 | · | · | ·
CCN1C(=O)[C@@H]2[C@@H](c3ccc(SC4CCCCC4)cc3)N3CCC[C@@]3(C(=O)OC)[C@@H]2C1=O | 73.9 | 9.28µM* | 13.1µM* | -1.8%
Cc1ccc(CNC(=O)c2ccc(N3CCc4ccccc43)c([N+](=O)[O-])c2)cc1 | ? | ? | -20.8% | 6.31µM*
COc1ccc(Nc2ncnc3c2cnn3-c2ccc(C)cc2C)cc1 | 26.1 | · | · | ·
Brc1ccccc1OCCCCn1cnc2ccccc21 | -60.2* | ? | -15.8% | 10µM*
Cc1ccc2nc(NC(=O)CSc3nccn3Cc3ccc(F)cc3)sc2c1 | 33.7 | · | · | ·
CCN(CC)C(=O)CSc1nc2c(sc(=S)n2-c2ccccc2)c(=O)n1Cc1ccco1 | -67.5* | 50.1% | · | 10µM*
O=C1C(=Cc2ccc(F)cc2)CCc2ccccc21 | -1.3 | · | · | ·
CCC(Oc1ccccc1)C(=O)Nc1cc(-c2ccccc2OC)nn1-c1ccccc1 (centres undefined) | 43.5 | · | · | ·
COc1ccc(S(=O)(=O)NCC(c2cccnc2)N2CCN(c3ccc(F)cc3)CC2)cc1C (centres undefined) | -19.7 | 236.5% | 4.65µM* | -8.2%
O=c1cc(-c2ccccc2)[nH]c2cc(Cl)ccc12 | -24.9 | 8.28µM* | 4.65µM* | -2.9%
COc1ccccc1N(CC(=O)NC1CCCC1)S(=O)(=O)c1cccc(C(F)(F)F)c1 | -30.5 | ? | 13.1µM* | 6.5%
Cc1cccc(C)c1OCC(O)CNC(C)c1ccccc1 (centres undefined) | -36.3 | ? | ? | 12.6µM*
COCc1cc(=O)n2[nH]c(N)nc2n1 | -11.3 | ? | 10.4µM* | 11.1%
Nc1ccc(C(=O)NCCCCCCNC(=O)c2ccc(N)cc2)cc1 | -6.1 | ? | -1.1%[0.00184 µM] | 11.9%
O=C(O)[C@@H]1[C@@H]2C[C@H]3c4[nH]c5ccccc5c4CCN3C[C@@H]2CC[C@@H]1O | · | 5.73µM* | ? | ·
CCN(CC)c1ccc2cc(C(C)=O)c(=O)oc2c1 | 44.9 | 56.8% | 55.1% | -22.1%
COc1cc(C2OC(=O)c3c2ccc(OC)c3OC)ccc1O (centres undefined) | · | -21.4% | 7.38µM* | ·
CC(=O)N1CCc2cc(S(=O)(=O)NC(CC(C)C)C(=O)N3CCc4ccccc4C3)ccc21 (centres undefined) | -1.8 | 66.2% | ? | 19.6%
CS(=O)(=O)n1nc(-c2ccc(Cl)cc2)nc1N | 5.0 | -4.4% | 51.0% | -4.2%
COc1ccc(OC)c(-n2c(-c3cccc(S(=O)(=O)N(C)C)c3)n[nH]c2=S)c1 | 5.0 | -4.7% | -6.7% | -6.0%
CCN(c1cccc(C)c1)S(=O)(=O)c1ccc2c(c1)CCN2C(C)=O | ? | 43.6% | -16.0% | 11.2µM*
CC(=O)c1cc2c(cc1N/C(=N/S(=O)(=O)c1ccc(F)cc1)c1ccccc1)OCO2 | 9.6 | · | · | ·
CCOC(=O)Cn1c(=O)oc2cc(S(=O)(=O)N3CCN(c4cccc(Cl)c4)CC3)ccc21 | -20.5 | · | · | ·
CCCOc1c(OC)cccc1C1CC(=O)Nc2cc3c(cc21)OCCO3 (centres undefined) | 21.2 | 8.1% | -14.7% | ?
Cc1oc(-c2ccc(C(=O)NCc3ccccc3)cc2)nc1CN1CCc2ccccc21 | -7.0 | · | · | ·
COc1ccc(-c2cc(C(=O)Nc3ccc(NC(C)=O)cc3)[nH]n2)c(C)c1 | 87.5 | · | · | ·
